# Only some compounds are listed: those with a hit (about 2.2% of all), similar ones and a draw of the others.
# ABCB6 inh MLPCN: inhibitors of human ABC transporter ABCB6 | fluorescence ratio to DMSO, % at 10 µM | K562-ABCB6 porphyrin accumulation, flow cytometry, 1 h; hits give low values | Q9NP58 | 360,000 compounds, 0.19% hits;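 active means fluorescence ratio to DMSO below 75%, the collection mean minus 3 SD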;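 further: signal is porphyrin accumulated inside mitochondria; 100% equals median channel fluorescence of DMSO control wells; lower ratio means ABCB6 inhibition with less porphyrin fluorescence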
# Myeloid diff 2: promotes myeloid progenitor differentiation. 360,000 compounds, 1% hits. AID 624256. ER-HoxA9 myeloid progenitors, lysozyme-GFP differentiation, flow cytometry. calls only at 10 µM;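 active means normalized GFP-positive differentiation at or above the plate's own cutoff, the solvent-only control mean plus 3 SD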;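 further: cells exposed to compound for four days before flow analysis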
# hiPSC survival: hiPSC single-cell survival enhancement | survival enhancement, % at 20 µM | ATPlite luminescence; 100% = ROCK inhibitor wells, 0% = DMSO | AID 602274 | 360,000 compounds, 0.044% hits; in the data active means survival enhancement above about 18%;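 further: cells exposed to compounds for 16 hours before the ATP read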
# MIN6 prolif: inducers of beta-cell replication in MIN6 cells; MIN6 cells proliferation, ATPlite luminescence, 48 h; cells starved in 0.2% serum; 100% = growth in 10% serum; proliferation, % at 10 µM; 330,000 compounds, 0.29% hits;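 active means compounds whose signal lies at least 3.5 SD above the mean of all wells on their plate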;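 further: 0% = DMSO-treated cells in low-serum medium and 100% = 10% serum control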
# H9c2 protect: modulators protecting cardiomyocytes from myocardial damage; protection from H2O2 cell death, % at 20 µM; H9c2 cardiomyocytes, H2O2 injury protection, ATPLite, 2 h; 360,000 compounds, 0.63% hits; AID 588492;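 active means compounds giving at least 50% protection of heart cells from peroxide-induced death in the single-dose screen, raw or plate-pattern-corrected value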;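 further: 0% = DMSO wells with peroxide and 100% = DMSO wells without peroxide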
# ABCB6 blocker 1: inhibitors of human ABC transporter ABCB6. 700 tested, under 10 active. K562-ABCB6 porphyrin accumulation, flow cytometry, 1 h; hits give low values. shares compounds with ABCB6 inh MLPCN. ratio response (% of DMSO), % at 10 µM;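 active means repeat-averaged ratio response below 75% of DMSO, the collection mean minus 3 SD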;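 further: median porphyrin fluorescence at 575 nm with 488 nm excitation from mitochondria; lower ratio means less porphyrin signal so ABCB6 inhibition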
# * = called active by the depositor; i = inactive; ? = inconclusive; / = not tested or not shown.
SMILES,ABCB6 inh MLPCN,Myeloid diff 2,hiPSC survival,MIN6 prolif,H9c2 protect,ABCB6 blocker 1
CCCC1=[N+](CC(C)=O)CCn2c(C)ccc21,95,i,2,-2,1,/
CCOC(=O)C1CCN(Cc2ccc(F)c(Br)c2)CC1,69*,i,-2,-1,-2,99
Cc1ncc(CO)c2c1Oc1nc(-c3ccccc3)nc(SCC(=O)N3CCOCC3)c1C2,89,i,0,1,33,/
CCN(CC(=O)Nc1ccccc1SC)Cc1nc2ccccc2c(=O)[nH]1,96,i,0,0,8,/
COc1ccc(NC(=O)c2ccc(N3C(=O)C4CC=C(C)CC4C3=O)cc2)c(OC)c1 (configuration not stated),81,i,0,-3,18,/
Cc1ccc2[nH]c(=O)c(CN(CCCO)S(=O)(=O)c3c(C)ccc4nsnc34)cc2c1,101,i,3,0,3,/
COc1ccc(-n2c(COc3ccc(C)cc3)nnc2SCC(=O)O)cc1,90,i,0,-3,0,/
CCOC(=O)Nc1ccc2nc(N3CCCCCC3)sc2c1,87,?,0,-1,-7,/
CC1CCN(CCNC(=O)CCS(=O)(=O)c2ccc(Br)cc2)CC1,7.0*,i,-2,0,6,95
CCCc1cc2c(=O)n(NC(=O)c3nn(C)cc3[N+](=O)[O-])c(C)nc2s1,95,i,-1,-1,2,/
CC(O)CSc1nc2c(c(=O)[nH]c(=O)n2C)n1CC(O)COc1ccccc1 (configuration not stated),97,i,1,-3,12,/
O=C(CC12CC3CC(CC(C3)C1)C2)NC(Cc1ccccc1)C(=O)O (configuration not stated),97,i,1,1,3,/
O=C(O)C1C2C=CC(C2)C1C(=O)Nc1cccc(F)c1 (configuration not stated),58*,i,1,-3,9,101
CCOC(=O)C1=C(C)N(CCCC(=O)O)C(=O)NC1c1ccccc1OS(=O)(=O)c1ccccc1[N+](=O)[O-] (configuration not stated),98,i,1,-8,8,/
COc1ccc2oc(-c3ccc(NC(=O)c4ccc(N5CCOCC5)c([N+](=O)[O-])c4)cc3)nc2c1,60*,i,-2,-3,-9,98
Cc1ccc(-n2nnnc2SCC(=O)c2c(N)n(C3CC3)c(=O)[nH]c2=O)c(C)c1,97,i,0,3,1,/
CCN(CC)CCCNC(=O)C(C)Sc1nc(-c2ccccc2)cc(C(F)(F)F)n1 (configuration not stated),102,i,1,-5,3,/
CCOC(=O)c1sc2nc(C)cc(-c3ccccc3)c2c1N,71*,i,-1,-4,-8,100
Cc1ccc(-c2cc(C(=O)Nc3ccncc3)c3ccccc3n2)cc1,96,i,0,-6,-10,/
COc1cc(/C=N/NC(=O)c2cccnc2)ccc1OS(=O)(=O)c1ccc(C)cc1,101,i,-4,-3,16,/
COCCNC(=O)c1cc2nc(-c3ccccc3)cc(C)n2n1,68*,i,-1,1,10,99
COc1ccc(CN(Cc2cccnc2)S(=O)(=O)c2ccc(-n3cnnn3)c(OC)c2)cc1,96,i,0,-1,19,/
CCCCCN(C(=O)CCC(=O)OC(C)C(=O)Nc1ccccc1C)c1c(N)n(CCCC)c(=O)[nH]c1=O (configuration not stated),98,i,-1,/,-1,103
CCCS(=O)(=O)NC(=O)C1(C)CCN(C(=O)c2ccc(C(F)(F)F)cc2)C1 (configuration not stated),70*,i,3,/,-2,101
CCCCN(C(=O)c1ccc(-c2ccc(Cl)cc2)o1)c1c(N)n(CC(C)C)c(=O)[nH]c1=O,101,i,0,-3,12,/
Cc1cc2cc(CN(Cc3cccs3)S(=O)(=O)c3ccc4c(c3)OCCO4)c(=O)[nH]c2cc1C,94,i,2,-1,2,/
C=CCn1c(COc2ccccc2)nnc1SCC(=O)N/N=C/c1ccc(C)cc1,95,i,-1,-3,-18,/

# Compound activity as filed in PubChem BioAssay.
